Reference: article PMC8384837, “Expanding the binding specificity for RNA recognition by a PUF domain”

Target: PUM1 PUF domain R5-FRR (Homo sapiens, UniProt Q14671 828-1176, C1007F;Q1011R)
Assay: yeast three-hybrid, YBZ-1, SC-Leu-His + 0.5 mM 3-AT, 4 days
Settings: tags: N-Gal4 AD-HA kept; label: inside an RPR1-promoter hybrid RNA with tandem MS2 sites; ssRNA
In short: (§1)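 Each repeat of the Pumilio-1 PUF domain was randomized at its three base-contacting residues, and these libraries were co-expressed from a centromeric plasmid with matching RNA elements in strain YBZ-1. After four days on SC-Leu (input) or SC-Leu-His + 0.5 mM 3-AT (selection), the repeat regions were PCR-amplified and Illumina-sequenced. The interaction score compares variant frequency between input and selection as a log change, computed in log2 with a pseudocount of 1 for absent variants.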

Sequence of PUM1 PUF domain R5-FRR (Q14671 828-1176 C1007F/Q1011R): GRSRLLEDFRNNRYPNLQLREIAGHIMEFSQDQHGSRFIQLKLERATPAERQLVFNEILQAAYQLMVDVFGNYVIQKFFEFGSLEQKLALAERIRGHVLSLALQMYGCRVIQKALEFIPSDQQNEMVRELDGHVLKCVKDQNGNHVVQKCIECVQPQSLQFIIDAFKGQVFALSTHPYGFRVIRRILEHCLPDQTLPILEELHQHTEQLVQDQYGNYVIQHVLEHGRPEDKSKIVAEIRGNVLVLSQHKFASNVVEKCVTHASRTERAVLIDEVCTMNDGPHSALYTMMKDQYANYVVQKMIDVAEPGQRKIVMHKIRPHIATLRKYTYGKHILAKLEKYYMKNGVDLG

| Sequence | binding signal |
| --- | --- |
| GGCUAGAACUAGUGGAUCCCCCGGCGCCCGGCGGCUCGAGCCCGGGUAAGUGUAAAUAGUCUGCAUGCCGCCGGGCGCCAUGCCUGCAGGUCGACUCUAGAAAACAUG | 1.31 log2 enrichment (interaction score) |
| GGCUAGAACUAGUGGAUCCCCCGGCGCCCGGCGGCUCGAGCCCGGGUAAGUGUUAAUAGUCUGCAUGCCGCCGGGCGCCAUGCCUGCAGGUCGACUCUAGAAAACAUG | 3.38 log2 enrichment (interaction score) |
| GGCUAGAACUAGUGGAUCCCCCGGCGCCCGGCGGCUCGAGCCCGGGUAAGUGUCAAUAGUCUGCAUGCCGCCGGGCGCCAUGCCUGCAGGUCGACUCUAGAAAACAUG | 4.1 log2 enrichment (interaction score) |

Target: PUM1 PUF domain R4-SPW (Homo sapiens, UniProt Q14671 828-1176, N971S;H972P;Q975W)
Assay: as above
Settings: tags: N-Gal4 AD-HA kept; label: inside an RPR1-promoter hybrid RNA with tandem MS2 sites; ssRNA
In short: as §1

Sequence of PUM1 PUF domain R4-SPW (Q14671 828-1176 N971S/H972P/Q975W): as the sequence (Q14671 828-1176 C1007F/Q1011R) above, with N144S, H145P, Q148W, F180C, R184Q counted along it

| Sequence | binding signal |
| --- | --- |
| GGCUAGAACUAGUGGAUCCCCCGGCGCCCGGCGGCUCGAGCCCGGGUAAGUGUACAUAGUCUGCAUGCCGCCGGGCGCCAUGCCUGCAGGUCGACUCUAGAAAACAUG | 0.34 log2 enrichment (interaction score) |
| GGCUAGAACUAGUGGAUCCCCCGGCGCCCGGCGGCUCGAGCCCGGGUAAGUGUAAAUAGUCUGCAUGCCGCCGGGCGCCAUGCCUGCAGGUCGACUCUAGAAAACAUG | 3.13 log2 enrichment (interaction score) |
| GGCUAGAACUAGUGGAUCCCCCGGCGCCCGGCGGCUCGAGCCCGGGUAAGUGUAUAUAGUCUGCAUGCCGCCGGGCGCCAUGCCUGCAGGUCGACUCUAGAAAACAUG | 2.59 log2 enrichment (interaction score) |
